Results reported in the supplement of paper PMC6555819.

Test system: RARa homodimer (NR concentration 270 nM)
Assay: PBM binding z-score (relative to random genomic background probes); higher = stronger binding; sequences stand for … in GC…GCGATTGACAGCGTAGAATGAAGG
Summary of the method: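 Custom Agilent 4×180K protein-binding microarrays carried double-stranded probes. Their 34-nt variable regions held direct-repeat seeds, single-nucleotide variants, half-site ablations and random human genomic background sequences. Arrays were incubated 1 h with ligand-free nuclear receptor dimers in PBS pH 7.4, 2% milk, 0.02% Triton X-100, 1 mM DTT, 0.2 mg/mL BSA and 0.4 mg/ml salmon testes DNA. Antibodies against each partner (one per run) detected binding, and scanned fluorescence was regression-normalized. Binding z-scores use random background probes as reference.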

| Sequence | PBM binding z-score |
| --- | --- |
| TCTCGGAGGACACGAAGGTCAGAGCCTTCCAGAG | 0.0341 |
| ACAGACAGGTGAGTGAAGGTAACGCAGCTGGACG | -0.195 |
| AGTCAAAGTTCAGGACGAGGTATCGTAAAGCACG | 0.462 |
| TCTAGTTGGTCACGGCGGTCACACACGACGGGTA | 0.669 |
| ACTGACGGGTCAACGAGGTTATAGCACGCGTATA | 0.626 |
| TCGAGTAGGTTAGGGGCAATCAGAATGGCGTCGA | -0.176 |
| AGAATGAGGTTAAGATCAGCGAAACAGAATACAT | 0.555 |
| TCAGACAAGTGAAGGTAACTCAGGTACGCAGTCG | -0.0772 |
| ACTATTAGTTGACTTAGGGCAACCGCTACGACGC | 0.391 |
| ATGTGTAGGTTAAGGGTCATTCAGGTTGGTTCGC | 3.77 |
| CAAACTCGGTCACGAAAGGTCAAAGTCGAATGAC | 4.39 |
| ATATATAGGTTACATCCGGGTCATTCAGGCTATG | 1.77 |
| AGAATGAGGTTACCAAAGATCATGGAAACGCTTG | 0.108 |
| TTACCAAGCTGAAAGGTCGTTGATGCACGCCTTG | -0.928 |
| CTCGAAAGGTCGTGCTCAGCTGAGTATACCAAAC | 0.13 |
| ACCGAAAGGTCGACGAGGTGAGTATACACCGTTT | 0.4 |
| AGCATGAGGTTATTAAGATCAGGGAATTGCGGTC | 0.368 |
| AGAACGAGGGCAATGATTTGATAGCACGGGTGGC | 0.605 |
| TCATATAGGTAATACAGGTGACAGTCGGCATCTA | 1.35 |
| CCTAGCAGGCCAATCTGGGCCACTCAAGGCTTGA | -0.723 |

| Sequence | PBM binding z-score |
| --- | --- |
| CCAAACAGGTGAGAAGGTAACTCAGCCTCGATTA | 0.426 |
| GTTAGTTGGTCAGTAAAAGGTCACACACCGGTCG | 3.99 |
| TCATATAGGTAAATGCTAGGGGAAAGTCCGATCT | 1.4 |
| CCTTACGGTTCACTCCAGGTTATAGCATCGGAGT | 1.57 |
| ACTAGCAGGCCAAGTTTGGGTCTCTCAAACAAAG | -1.44 |
| TCGACTAGGTTAGTCGGGGCATTCAGCCAACATA | -1.11 |
| ATCTCTAGGTAACGAAGTTCAGTGAATGCCGAAC | 0.64 |
| CATACAGGGTCAGCCAGGCCAGAGTAGGGACGGC | 0.562 |
| ATATGAAGGTTAGCTGGGGTCATTCAGACTAGGC | 1.42 |
| ATCTCTAGGTAAAGATAGTTCAGCGAATGCAAAT | 1.34 |
| TATACAGGGTCAAAGCCCAGAGTACGAATGTCGA | 0.678 |
| TCTGCTAAGTCAACGATGGTCAGCTAATCTGCTA | -1.62 |
| ATATGTAGGTTACATCCGGGTTATTCAGGCTATG | 0.67 |
| CCTATTACTTGACCATAAGGGCAACCGAAGCTCG | 2.03 |
| CCTATTAGTTGACCATAAGGGCGACCGAAGCTCG | 1.68 |
| TCTAGTTGGTCACTGAGGTCACACACGACGGGTA | 2.05 |
| TCTGCTAGGTCAACGATGGTCAGCTCATCTGCTA | -0.783 |
| AGAATGAGGTTATACGCAGATCAGGGAAGAAAGT | 0.675 |
| TCTATTAGTTGTTTAGGGCAACCGAAACAGCGGA | 1.2 |
| CCCGACAGGTGAAAGGTAACTCAGTCTGGTACGC | 0.375 |
